# ± gives the standard deviation.
# T1: HaloTag-ATRX ADD domain (163-292)
# T1 chain: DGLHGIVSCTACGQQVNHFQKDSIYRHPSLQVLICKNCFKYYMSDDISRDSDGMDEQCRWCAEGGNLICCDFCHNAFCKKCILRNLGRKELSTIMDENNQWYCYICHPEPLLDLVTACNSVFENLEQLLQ
# What was measured:
# Assay in all cases: peptide microarray binding signal (635 nm), min-max normalized on array (fraction of array maximum); higher = stronger binding
# [1] = molecular target: T1, HaloTag-ATRX ADD domain (163-292)
# Summary of the method: (§1)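 Triplicate spots of histone 13-mer peptide–cellulose conjugates with a Cy3 tracer were printed on nitrocellulose and probed for 1 h at 4°C with biotin-labelled HaloTag reader fusions (10 nM to 1 μM) plus streptavidin-Alexa Fluor 647 or rabbit histone antibodies (1:10,000 to 1:2,000) plus anti-rabbit Alexa 647. An Axon GenePix 4000B read the 635 nm channel. Binding signal is the spot-triplicate mean intensity after min-max scaling within each library.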
# [2] = molecular target: HaloTag-ING2 PHD (mouse Ing2 200-280)
# Summary of the method: as §1
# [3] = molecular target: anti-H3K4me3 antibody ab8580
# Summary of the method: as §1
# [4] = molecular target: anti-H3K9me3 antibody ab8898
# Summary of the method: as §1
# [5] = peptide region: H4 38-50, peptide modifications: H4R45cit, binder concentration: 1:2,000 dilution
# [6] = peptide region: H4 38-50, peptide modifications: H4R45cit, binder concentration: 1:10,000 dilution
# [7] = peptide region: H4 38-50, peptide modifications: H4K44me3 H4R45me2s, binder concentration: 1:2,000 dilution
# [8] = peptide region: H4 38-50, peptide modifications: H4K44me3 H4R45me2s, binder concentration: 1:10,000 dilution
# [9] = peptide region: H4 53-65, peptide modifications: H4K59me1, binder concentration: 1:2,000 dilution
# [10] = peptide region: H4 53-65, peptide modifications: H4K59me1, binder concentration: 1:10,000 dilution
# [11] = peptide region: H4 38-50, peptide modifications: H4K44me3 H4R45me2a, binder concentration: 1:2,000 dilution
# [12] = peptide region: H4 38-50, peptide modifications: H4K44me3 H4R45me2a, binder concentration: 1:10,000 dilution
# [13] = peptide region: H4 38-50, peptide modifications: H4R45me1, binder concentration: 1:2,000 dilution
# [14] = peptide region: H4 38-50, peptide modifications: H4R45me1, binder concentration: 1:10,000 dilution
# [15] = peptide region: H4 53-65, binder concentration: 1:2,000 dilution
# [16] = peptide region: H4 53-65, binder concentration: 1:10,000 dilution
# [17] = peptide region: H4 53-65, peptide modifications: H4K59ac, binder concentration: 1:2,000 dilution
# [18] = peptide region: H4 53-65, peptide modifications: H4K59ac, binder concentration: 1:10,000 dilution
# [19] = peptide region: H4 38-50, peptide modifications: H4R45me2a, binder concentration: 1:2,000 dilution
# [20] = peptide region: H4 38-50, peptide modifications: H4R45me2a, binder concentration: 1:10,000 dilution
# [21] = peptide region: H4 38-50, peptide modifications: H4R45me2s, binder concentration: 1:2,000 dilution
# [22] = peptide region: H4 38-50, peptide modifications: H4R45me2s, binder concentration: 1:10,000 dilution
# [23] = peptide region: H4 53-65, peptide modifications: H4K59me2, binder concentration: 1:2,000 dilution
# [24] = peptide region: H4 53-65, peptide modifications: H4K59me2, binder concentration: 1:10,000 dilution
binder,measurement,setting,value
ARRGGVKRISGLI [H4 38-50 A R R G G V K Rcit I S G L I],peptide microarray binding signal,"[1]; peptide region: H4 38-50, peptide modifications: H4R45cit, binder concentration: 50 nM",0.00395 ± 6.8e-05
same,peptide microarray binding signal,"[1]; peptide region: H4 38-50, peptide modifications: H4R45cit, binder concentration: 500 nM",0.00619 ± 7.4e-05
same,peptide microarray binding signal,"[2]; peptide region: H4 38-50, peptide modifications: H4R45cit, binder concentration: 10 nM",0.00561 ± 4.7e-05
same,peptide microarray binding signal,"[2]; peptide region: H4 38-50, peptide modifications: H4R45cit, binder concentration: 100 nM",0.0163 ± 0.003
same,peptide microarray binding signal,[3]; [5],0.012 ± 0.0055
same,peptide microarray binding signal,[3]; [6],0.00976 ± 0.00034
same,peptide microarray binding signal,[4]; [5],0.00521 ± 0.00036
same,peptide microarray binding signal,[4]; [6],0.00271 ± 7.1e-05
ARRGGVKRISGLI [H4 38-50 A R R G G V Kme3 Rme2s I S G L I],peptide microarray binding signal,"[1]; peptide region: H4 38-50, peptide modifications: H4K44me3 H4R45me2s, binder concentration: 50 nM",0.00533 ± 8.8e-05
same,peptide microarray binding signal,"[1]; peptide region: H4 38-50, peptide modifications: H4K44me3 H4R45me2s, binder concentration: 500 nM",0.0131 ± 0.0006
same,peptide microarray binding signal,"[2]; peptide region: H4 38-50, peptide modifications: H4K44me3 H4R45me2s, binder concentration: 10 nM",0.0355 ± 0.0027
same,peptide microarray binding signal,"[2]; peptide region: H4 38-50, peptide modifications: H4K44me3 H4R45me2s, binder concentration: 100 nM",0.0541 ± 0.0061
same,peptide microarray binding signal,[3]; [7],0.0265 ± 0.0032
same,peptide microarray binding signal,[3]; [8],0.0193 ± 0.0017
same,peptide microarray binding signal,[4]; [7],0.0291 ± 0.0028
same,peptide microarray binding signal,[4]; [8],0.0206 ± 0.0014
ETRGVLKVFLENV [H4 53-65 E T R G V L Kme V F L E N V],peptide microarray binding signal,"[1]; peptide region: H4 53-65, peptide modifications: H4K59me1, binder concentration: 50 nM",0.00605 ± 0.00068
same,peptide microarray binding signal,"[1]; peptide region: H4 53-65, peptide modifications: H4K59me1, binder concentration: 500 nM",0.00795 ± 0.00042
same,peptide microarray binding signal,"[2]; peptide region: H4 53-65, peptide modifications: H4K59me1, binder concentration: 10 nM",0.00847 ± 0.001
same,peptide microarray binding signal,"[2]; peptide region: H4 53-65, peptide modifications: H4K59me1, binder concentration: 100 nM",0.0164 ± 0.0049
same,peptide microarray binding signal,[3]; [9],0.00213 ± 0.00025
same,peptide microarray binding signal,[3]; [10],0.00314 ± 0.00021
same,peptide microarray binding signal,[4]; [9],0.00166 ± 0.00016
same,peptide microarray binding signal,[4]; [10],0.00231 ± 8.4e-05
ARRGGVKRISGLI [H4 38-50 A R R G G V Kme3 Rme2a I S G L I],peptide microarray binding signal,"[1]; peptide region: H4 38-50, peptide modifications: H4K44me3 H4R45me2a, binder concentration: 50 nM",0.00524 ± 0.00017
same,peptide microarray binding signal,"[1]; peptide region: H4 38-50, peptide modifications: H4K44me3 H4R45me2a, binder concentration: 500 nM",0.00852 ± 0.00069
same,peptide microarray binding signal,"[2]; peptide region: H4 38-50, peptide modifications: H4K44me3 H4R45me2a, binder concentration: 10 nM",0.0304 ± 0.0024
same,peptide microarray binding signal,"[2]; peptide region: H4 38-50, peptide modifications: H4K44me3 H4R45me2a, binder concentration: 100 nM",0.0612 ± 0.0075
same,peptide microarray binding signal,[3]; [11],0.0239 ± 0.0068
same,peptide microarray binding signal,[3]; [12],0.016 ± 0.00029
same,peptide microarray binding signal,[4]; [11],0.0197 ± 0.0016
same,peptide microarray binding signal,[4]; [12],0.009686 ± 5.3e-05
ARRGGVKRISGLI [H4 38-50 A R R G G V K Rme I S G L I],peptide microarray binding signal,"[1]; peptide region: H4 38-50, peptide modifications: H4R45me1, binder concentration: 50 nM",0.00486 ± 6.2e-05
same,peptide microarray binding signal,"[1]; peptide region: H4 38-50, peptide modifications: H4R45me1, binder concentration: 500 nM",0.0107 ± 0.00046
same,peptide microarray binding signal,"[2]; peptide region: H4 38-50, peptide modifications: H4R45me1, binder concentration: 10 nM",0.01247 ± 0.00012
same,peptide microarray binding signal,"[2]; peptide region: H4 38-50, peptide modifications: H4R45me1, binder concentration: 100 nM",0.0215 ± 0.0011
same,peptide microarray binding signal,[3]; [13],0.00306 ± 5.9e-05
same,peptide microarray binding signal,[3]; [14],0.00508 ± 7.3e-05
same,peptide microarray binding signal,[4]; [13],0.0021 ± 4.5e-05
same,peptide microarray binding signal,[4]; [14],0.0019 ± 3.6e-05
ETRGVLKVFLENV [H4 53-65 E T R G V L K V F L E N V],peptide microarray binding signal,"[1]; peptide region: H4 53-65, binder concentration: 50 nM",0.00282 ± 3.2e-05
same,peptide microarray binding signal,"[1]; peptide region: H4 53-65, binder concentration: 500 nM",0.003334 ± 2.5e-05
same,peptide microarray binding signal,"[2]; peptide region: H4 53-65, binder concentration: 10 nM",0.00639 ± 0.00028
same,peptide microarray binding signal,"[2]; peptide region: H4 53-65, binder concentration: 100 nM",0.00461 ± 7.6e-05
same,peptide microarray binding signal,[3]; [15],0.00121 ± 3.5e-05
same,peptide microarray binding signal,[3]; [16],0.00188 ± 3.5e-05
same,peptide microarray binding signal,[4]; [15],0.00068 ± 1e-05
same,peptide microarray binding signal,[4]; [16],0.001211 ± 1.2e-05
ETRGVLKVFLENV [H4 53-65 E T R G V L Kac V F L E N V],peptide microarray binding signal,"[1]; peptide region: H4 53-65, peptide modifications: H4K59ac, binder concentration: 50 nM",0.00241 ± 3.2e-05
same,peptide microarray binding signal,"[1]; peptide region: H4 53-65, peptide modifications: H4K59ac, binder concentration: 500 nM",0.00333 ± 0.00022
same,peptide microarray binding signal,"[2]; peptide region: H4 53-65, peptide modifications: H4K59ac, binder concentration: 10 nM",0.00997 ± 0.0024
same,peptide microarray binding signal,"[2]; peptide region: H4 53-65, peptide modifications: H4K59ac, binder concentration: 100 nM",0.00425 ± 0.00013
same,peptide microarray binding signal,[3]; [17],0.00104 ± 4.9e-05
same,peptide microarray binding signal,[3]; [18],0.00143 ± 4.8e-05
same,peptide microarray binding signal,[4]; [17],0.000529 ± 1.3e-05
same,peptide microarray binding signal,[4]; [18],0.00104 ± 2.1e-05
ARRGGVKRISGLI [H4 38-50 A R R G G V K Rme2a I S G L I],peptide microarray binding signal,"[1]; peptide region: H4 38-50, peptide modifications: H4R45me2a, binder concentration: 50 nM",0.00589 ± 0.00093
same,peptide microarray binding signal,"[1]; peptide region: H4 38-50, peptide modifications: H4R45me2a, binder concentration: 500 nM",0.0275 ± 0.023
same,peptide microarray binding signal,"[2]; peptide region: H4 38-50, peptide modifications: H4R45me2a, binder concentration: 10 nM",0.0152 ± 0.0026
same,peptide microarray binding signal,"[2]; peptide region: H4 38-50, peptide modifications: H4R45me2a, binder concentration: 100 nM",0.024 ± 0.0022
same,peptide microarray binding signal,[3]; [19],0.00185 ± 3.4e-05
same,peptide microarray binding signal,[3]; [20],0.00468 ± 0.0014
same,peptide microarray binding signal,[4]; [19],0.00134 ± 0.00014
same,peptide microarray binding signal,[4]; [20],0.00144 ± 7.5e-05
ARRGGVKRISGLI [H4 38-50 A R R G G V K Rme2s I S G L I],peptide microarray binding signal,"[1]; peptide region: H4 38-50, peptide modifications: H4R45me2s, binder concentration: 50 nM",0.0042 ± 0.00012
same,peptide microarray binding signal,"[1]; peptide region: H4 38-50, peptide modifications: H4R45me2s, binder concentration: 500 nM",0.00971 ± 0.0016
same,peptide microarray binding signal,"[2]; peptide region: H4 38-50, peptide modifications: H4R45me2s, binder concentration: 10 nM",0.0212 ± 0.0027
same,peptide microarray binding signal,"[2]; peptide region: H4 38-50, peptide modifications: H4R45me2s, binder concentration: 100 nM",0.0349 ± 0.0095
same,peptide microarray binding signal,[3]; [21],0.00542 ± 0.0019
same,peptide microarray binding signal,[3]; [22],0.00702 ± 0.0012
same,peptide microarray binding signal,[4]; [21],0.00222 ± 0.0001
same,peptide microarray binding signal,[4]; [22],0.00173 ± 4.4e-05
ETRGVLKVFLENV [H4 53-65 E T R G V L Kme2 V F L E N V],peptide microarray binding signal,"[1]; peptide region: H4 53-65, peptide modifications: H4K59me2, binder concentration: 50 nM",0.00674 ± 0.0001
same,peptide microarray binding signal,"[1]; peptide region: H4 53-65, peptide modifications: H4K59me2, binder concentration: 500 nM",0.00752 ± 0.00054
same,peptide microarray binding signal,"[2]; peptide region: H4 53-65, peptide modifications: H4K59me2, binder concentration: 10 nM",0.0113 ± 0.00022
same,peptide microarray binding signal,"[2]; peptide region: H4 53-65, peptide modifications: H4K59me2, binder concentration: 100 nM",0.00758 ± 0.0001
same,peptide microarray binding signal,[3]; [23],0.00177 ± 0.00011
same,peptide microarray binding signal,[3]; [24],0.00394 ± 0.0003
same,peptide microarray binding signal,[4]; [23],0.00122 ± 2.8e-05
same,peptide microarray binding signal,[4]; [24],0.003113 ± 2.6e-05

# — the supplement of paper PMC4022240
